Each binder was assayed against AgAbp1 (assay: SPOT peptide array binding signal intensity (averaged, normalized) (arbitrary units (background-subtracted, floor 0; scale differs between SH3 domains)); higher = stronger binding of the SH3 domain to the peptide).
How it was run: (§1)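 Four yeast species supplied the SH3 domains, which were expressed as GST fusions in E. coli BL21(DE3) and purified on glutathione Sepharose. Incubation with cellulose membranes carrying synthetic 15-mer peptides, cysteines exchanged for serines, ran overnight at 4°C at 10 μg/ml in TBS-based blocking buffer. Binding signal is reported as normalized, background-subtracted spot intensity averaged over replicates, in arbitrary units not shared between domains.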

Binder	SPOT peptide array binding signal intensity
IKTRSVPKIPSIESV	9

What follows are binders tested against AgBbc1 in the same assay as above.
How it was run: as §1

Binder	SPOT peptide array binding signal intensity
IKTRSVPKIPSIESV	78.8

Each binder was assayed against AgBem1-D1 in the same assay as above.
How it was run: as §1

Binder	SPOT peptide array binding signal intensity
IKTRSVPKIPSIESV	40

These binders were tested against AgBzz1-D1 in the same assay as above.
How it was run: as §1

Binder	SPOT peptide array binding signal intensity
IKTRSVPKIPSIESV	24.5

The binders below were run against AgBzz1-D2 in the same assay as above.
How it was run: as §1

Binder	SPOT peptide array binding signal intensity
IKTRSVPKIPSIESV	33.5

The binders below were run against AgCyk3 in the same assay as above.
How it was run: as §1

Binder	SPOT peptide array binding signal intensity
IKTRSVPKIPSIESV	1

Each binder was assayed against AgFus1 in the same assay as above.
How it was run: as §1

Binder	SPOT peptide array binding signal intensity
IKTRSVPKIPSIESV	4

Each binder was assayed against AgHof1 in the same assay as above.
How it was run: as §1

Binder	SPOT peptide array binding signal intensity
IKTRSVPKIPSIESV	27.8

The binders below were run against AgHse1 in the same assay as above.
How it was run: as §1

Binder	SPOT peptide array binding signal intensity
IKTRSVPKIPSIESV	19.5

What follows are binders tested against AgLsb1 in the same assay as above.
How it was run: as §1

Binder	SPOT peptide array binding signal intensity
IKTRSVPKIPSIESV	71

These binders were tested against AgLsb4 in the same assay as above.
How it was run: as §1

Binder	SPOT peptide array binding signal intensity
IKTRSVPKIPSIESV	873

These binders were tested against AgMyo5 in the same assay as above.
How it was run: as §1

Binder	SPOT peptide array binding signal intensity
IKTRSVPKIPSIESV	0.75

Each binder was assayed against AgNbp2 in the same assay as above.
How it was run: as §1

Binder	SPOT peptide array binding signal intensity
IKTRSVPKIPSIESV	2650

Each binder was assayed against AgRvs167 in the same assay as above.
How it was run: as §1

Binder	SPOT peptide array binding signal intensity
IKTRSVPKIPSIESV	12.7

Each binder was assayed against AgSho1 in the same assay as above.
How it was run: as §1

Binder	SPOT peptide array binding signal intensity
IKTRSVPKIPSIESV	3

What follows are binders tested against AgSla1-D1-D2 in the same assay as above.
How it was run: as §1

Binder	SPOT peptide array binding signal intensity
IKTRSVPKIPSIESV	≤ 0

These binders were tested against AgSla1-D3 in the same assay as above.
How it was run: as §1

Binder	SPOT peptide array binding signal intensity
IKTRSVPKIPSIESV	≤ 0

Each binder was assayed against CaAbp1-D1 in the same assay as above.
How it was run: as §1

Binder	SPOT peptide array binding signal intensity
IKTRSVPKIPSIESV	182

Each binder was assayed against CaAbp1-D2 in the same assay as above.
How it was run: as §1

Binder	SPOT peptide array binding signal intensity
IKTRSVPKIPSIESV	82

The binders below were run against CaBbc1 in the same assay as above.
How it was run: as §1

Binder	SPOT peptide array binding signal intensity
IKTRSVPKIPSIESV	604

The binders below were run against CaBem1-D1 in the same assay as above.
How it was run: as §1

Binder	SPOT peptide array binding signal intensity
IKTRSVPKIPSIESV	0.5

What follows are binders tested against CaBzz1-D1 in the same assay as above.
How it was run: as §1

Binder	SPOT peptide array binding signal intensity
IKTRSVPKIPSIESV	197

What follows are binders tested against CaBzz1-D2 in the same assay as above.
How it was run: as §1

Binder	SPOT peptide array binding signal intensity
IKTRSVPKIPSIESV	245

Each binder was assayed against CaCyk3 in the same assay as above.
How it was run: as §1

Binder	SPOT peptide array binding signal intensity
IKTRSVPKIPSIESV	85.5

What follows are binders tested against CaFus1 in the same assay as above.
How it was run: as §1

Binder	SPOT peptide array binding signal intensity
IKTRSVPKIPSIESV	32.5

What follows are binders tested against CaHof1 in the same assay as above.
How it was run: as §1

Binder	SPOT peptide array binding signal intensity
IKTRSVPKIPSIESV	≤ 0

The binders below were run against CaHse1 in the same assay as above.
How it was run: as §1

Binder	SPOT peptide array binding signal intensity
IKTRSVPKIPSIESV	5

These binders were tested against CaLsb1 in the same assay as above.
How it was run: as §1

Binder	SPOT peptide array binding signal intensity
IKTRSVPKIPSIESV	≤ 0

The binders below were run against CaLsb4 in the same assay as above.
How it was run: as §1

Binder	SPOT peptide array binding signal intensity
IKTRSVPKIPSIESV	1880

What follows are binders tested against CaMyo5 in the same assay as above.
How it was run: as §1

Binder	SPOT peptide array binding signal intensity
IKTRSVPKIPSIESV	1.25

Each binder was assayed against CaNbp2 in the same assay as above.
How it was run: as §1

Binder	SPOT peptide array binding signal intensity
IKTRSVPKIPSIESV	320

Each binder was assayed against CaRvs167 in the same assay as above.
How it was run: as §1

Binder	SPOT peptide array binding signal intensity
IKTRSVPKIPSIESV	339

These binders were tested against CaRvs167-3 in the same assay as above.
How it was run: as §1

Binder	SPOT peptide array binding signal intensity
IKTRSVPKIPSIESV	15

Each binder was assayed against CaSho1 in the same assay as above.
How it was run: as §1

Binder	SPOT peptide array binding signal intensity
IKTRSVPKIPSIESV	≤ 0

What follows are binders tested against CaSla1-D1-D2 in the same assay as above.
How it was run: as §1

Binder	SPOT peptide array binding signal intensity
IKTRSVPKIPSIESV	123

The binders below were run against CaSla1-D3 in the same assay as above.
How it was run: as §1

Binder	SPOT peptide array binding signal intensity
IKTRSVPKIPSIESV	≤ 0

The binders below were run against ScAbp1 in the same assay as above.
How it was run: as §1

Binder	SPOT peptide array binding signal intensity
IKTRSVPKIPSIESV	11

These binders were tested against ScBbc1 in the same assay as above.
How it was run: as §1

Binder	SPOT peptide array binding signal intensity
IKTRSVPKIPSIESV	37.8

Each binder was assayed against ScBem1-D1 in the same assay as above.
How it was run: as §1

Binder	SPOT peptide array binding signal intensity
IKTRSVPKIPSIESV	38.5

What follows are binders tested against ScBzz1-D1 in the same assay as above.
How it was run: as §1

Binder	SPOT peptide array binding signal intensity
IKTRSVPKIPSIESV	26

What follows are binders tested against ScBzz1-D2 in the same assay as above.
How it was run: as §1

Binder	SPOT peptide array binding signal intensity
IKTRSVPKIPSIESV	13

What follows are binders tested against ScCyk3 in the same assay as above.
How it was run: as §1

Binder	SPOT peptide array binding signal intensity
IKTRSVPKIPSIESV	≤ 0

Each binder was assayed against ScFus1 in the same assay as above.
How it was run: as §1

Binder	SPOT peptide array binding signal intensity
IKTRSVPKIPSIESV	≤ 0

What follows are binders tested against ScHof1 in the same assay as above.
How it was run: as §1

Binder	SPOT peptide array binding signal intensity
IKTRSVPKIPSIESV	16.2

Each binder was assayed against ScHse1 in the same assay as above.
How it was run: as §1

Binder	SPOT peptide array binding signal intensity
IKTRSVPKIPSIESV	26

These binders were tested against ScLsb1 in the same assay as above.
How it was run: as §1

Binder	SPOT peptide array binding signal intensity
IKTRSVPKIPSIESV	4

Each binder was assayed against ScLsb2 in the same assay as above.
How it was run: as §1

Binder	SPOT peptide array binding signal intensity
IKTRSVPKIPSIESV	61

The binders below were run against ScLsb3 in the same assay as above.
How it was run: as §1

Binder	SPOT peptide array binding signal intensity
IKTRSVPKIPSIESV	4820

What follows are binders tested against ScLsb4 in the same assay as above.
How it was run: as §1

Binder	SPOT peptide array binding signal intensity
IKTRSVPKIPSIESV	1030

Each binder was assayed against ScMyo3 in the same assay as above.
How it was run: as §1

Binder	SPOT peptide array binding signal intensity
IKTRSVPKIPSIESV	4.5

What follows are binders tested against ScMyo5 in the same assay as above.
How it was run: as §1

Binder	SPOT peptide array binding signal intensity
IKTRSVPKIPSIESV	7

What follows are binders tested against ScNbp2 in the same assay as above.
How it was run: as §1

Binder	SPOT peptide array binding signal intensity
IKTRSVPKIPSIESV	3220

The binders below were run against ScPex13 in the same assay as above.
How it was run: as §1

Binder	SPOT peptide array binding signal intensity
IKTRSVPKIPSIESV	633

These binders were tested against ScRvs167 in the same assay as above.
How it was run: as §1

Binder	SPOT peptide array binding signal intensity
IKTRSVPKIPSIESV	2950

What follows are binders tested against ScSho1 in the same assay as above.
How it was run: as §1

Binder	SPOT peptide array binding signal intensity
IKTRSVPKIPSIESV	25.5

What follows are binders tested against ScSla1-D1-D2 in the same assay as above.
How it was run: as §1

Binder	SPOT peptide array binding signal intensity
IKTRSVPKIPSIESV	146

Each binder was assayed against ScSla1-D3 in the same assay as above.
How it was run: as §1

Binder	SPOT peptide array binding signal intensity
IKTRSVPKIPSIESV	38.5

Each binder was assayed against SpAbp1-D1 in the same assay as above.
How it was run: as §1

Binder	SPOT peptide array binding signal intensity
IKTRSVPKIPSIESV	5

What follows are binders tested against SpBbc1 in the same assay as above.
How it was run: as §1

Binder	SPOT peptide array binding signal intensity
IKTRSVPKIPSIESV	28.8

These binders were tested against SpBzz1-D1 in the same assay as above.
How it was run: as §1

Binder	SPOT peptide array binding signal intensity
IKTRSVPKIPSIESV	236

Each binder was assayed against SpBzz1-D2 in the same assay as above.
How it was run: as §1

Binder	SPOT peptide array binding signal intensity
IKTRSVPKIPSIESV	0.5

These binders were tested against SpCyk3 in the same assay as above.
How it was run: as §1

Binder	SPOT peptide array binding signal intensity
IKTRSVPKIPSIESV	≤ 0

The binders below were run against SpHof1 in the same assay as above.
How it was run: as §1

Binder	SPOT peptide array binding signal intensity
IKTRSVPKIPSIESV	6

The binders below were run against SpHof1-2 in the same assay as above.
How it was run: as §1

Binder	SPOT peptide array binding signal intensity
IKTRSVPKIPSIESV	9

These binders were tested against SpHof1-3 in the same assay as above.
How it was run: as §1

Binder	SPOT peptide array binding signal intensity
IKTRSVPKIPSIESV	150

These binders were tested against SpHse1 in the same assay as above.
How it was run: as §1

Binder	SPOT peptide array binding signal intensity
IKTRSVPKIPSIESV	≤ 0

The binders below were run against SpLsb1 in the same assay as above.
How it was run: as §1

Binder	SPOT peptide array binding signal intensity
IKTRSVPKIPSIESV	24.2

These binders were tested against SpLsb4 in the same assay as above.
How it was run: as §1

Binder	SPOT peptide array binding signal intensity
IKTRSVPKIPSIESV	6060

What follows are binders tested against SpMyo1 in the same assay as above.
How it was run: as §1

Binder	SPOT peptide array binding signal intensity
IKTRSVPKIPSIESV	11.5

The binders below were run against SpNbp2 in the same assay as above.
How it was run: as §1

Binder	SPOT peptide array binding signal intensity
IKTRSVPKIPSIESV	≤ 0

These binders were tested against SpPex13 in the same assay as above.
How it was run: as §1

Binder	SPOT peptide array binding signal intensity
IKTRSVPKIPSIESV	≤ 0

These binders were tested against SpRvs167 in the same assay as above.
How it was run: as §1

Binder	SPOT peptide array binding signal intensity
IKTRSVPKIPSIESV	1930

The binders below were run against SpSla1-D1-D2 in the same assay as above.
How it was run: as §1

Binder	SPOT peptide array binding signal intensity
IKTRSVPKIPSIESV	4

What follows are binders tested against SpSla1-D3 in the same assay as above.
How it was run: as §1

Binder	SPOT peptide array binding signal intensity
IKTRSVPKIPSIESV	1

Source: the supplement of paper PMC4466140
